# Assay results from PubChem BioAssay AID624156 (Broad Institute, 2012).
# Among all 46,000 compounds or so, about 900 (2%) were called active. About 1% were inconclusive and are not listed. This is one part of a sample in which actives are shown more often than they occur. A number with no mark means an inactive call. Rule as the data show it: active = ROS induction above about 79% (passing the limit was not always enough); inconclusive = no clear call, values can overlap the other calls.
# Experiment: ROS inducers in U2OS cancer cells, primary screen, cell-based, H2DCF-DA fluorescence (AID 624156);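 also: 0% = DMSO vehicle median and 100% = reference compound median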
# Settings: at 10 µM, stronger effect = higher value
row,Structure (SMILES),ROS induction (% of piperlongumine)
1,C[C@@H]1CCCCO[C@H](CN(C)S(=O)(=O)c2cccs2)[C@@H](C)CN([C@H](C)CO)C(=O)c2cc(NC(=O)Nc3ccccc3)ccc2O1,37.3%
2,CC(C)C1Cc2c(sc3nc(SCC(=O)Nc4ccccc4)nc(N)c23)CO1 (stereo unspecified),44%
3,Cc1ccccc1NC(=O)NC(=O)CC#N,-16.4%
4,CC(C)(C)n1ncc2c(=O)n(Cc3ccc(Cl)cc3)cnc21,-3.3%
5,CCC/C=C/C(=O)OC1C(O)C23C(O)OC4(CCC5C6(C)CCC(OC7OC(C(=O)O)C(O)C(OC8OC(CO)C(O)C(O)C8OC8OC(C)C(O)C(O)C8OC8OCC(O)C(O)C8O)C7OC7OC(CO)C(O)C(O)C7O)C(C)(C)C6CCC5(C)C4(C)CC2OC(C)=O)C3CC1(C)C (stereo unspecified),-31.6%
6,CCOC(=O)N1CCC(NC(=O)NCc2noc3ccccc23)CC1,-11.6%
7,N#Cc1c(SCC(=O)Nc2ccccc2)ncc2cc3ccccc3nc12,192% (active)
8,C[C@H](CO)N1C[C@H](C)[C@H](CN(C)C(=O)Nc2ccc(C(F)(F)F)cc2)Oc2ccc(NS(=O)(=O)c3cn(C)cn3)cc2CC1=O,125% (active)
9,COc1cccc(CNC(=O)CCn2nc(-c3ccccc3)ccc2=O)c1,-6.11%
10,Cc1cc(-c2cccs2)c2c(N)c(C(=O)c3ccccc3)sc2n1,95.7% (active)
11,Brc1ccc(/C=N/n2cnnc2SCc2ccccc2)cc1,2.37%
12,Cc1c(S(=O)(=O)Nc2ccc(Cl)cc2)sc2ccc(Cl)cc12,-12.9%
13,Cc1cc(C(C)(C)C)cc(S(=O)(=O)Nc2ccc(C(=O)N3CCC(C)CC3)cc2)c1C,5.57%
14,COC(=O)C1=C[C@@H](O)[C@@H](O)[C@H](O[C@@H]2O[C@H](CO)[C@@H](O)[C@H](O)[C@H]2OC(=O)/C=C/c2ccccc2)C1,-5.34%
15,O=C(CCc1nc(-c2ccccc2Cl)no1)Nc1ccccc1[N+](=O)[O-],-1.7%
16,CCN(Cc1ccccc1)S(=O)(=O)c1cc(Cl)ccc1Cl,29.9%
17,COc1cccc(CNS(=O)(=O)c2ccc3[nH]c(=O)ccc3c2)c1,-8.9%
18,COc1ccc(C=Nc2ccc(C(C)(C)C)cc2)cc1,-6.06%
19,O=C1N(CCS(=O)(=O)c2ccccc2)Cc2ccccc2[C@H]2OC(c3ccc(OCCCO)cc3)=N[C@@]12CCS(=O)(=O)c1ccccc1,141% (active)
20,C[C@@H]1CN([C@H](C)CO)C(=O)Cc2cc(NC(=O)Cc3ccccc3)ccc2O[C@H]1CN(C)Cc1ccc(Oc2ccccc2)cc1,58.8%
21,O=C(N/N=C/c1cc(F)ccc1O)c1ccccc1O,-13.6%
22,O=C(Nc1ccc(-n2nncc2-c2ccccc2)cc1)c1ccc(S(=O)(=O)N2CCCCC2)cc1,51.9%

row,Structure (SMILES),ROS induction (% of piperlongumine)
1,S=C(NCCc1ccc(Cl)cc1)Nc1ccccc1,-13.7%
2,Cc1ccc(Nc2cc(C(=O)NCC3CCCO3)c3ccccc3n2)cc1C (stereo unspecified),1.21%
3,Cc1nn(C)cc1C(=O)c1ccccc1,36.5%
4,COc1ccc(C#Cc2ccc3c(c2)[C@]2(C(=O)N3)[C@H](c3ccccc3OCCO)N3[C@H](c4ccccc4)[C@H](c4ccccc4)OC(=O)[C@H]3[C@@H]2C(=O)N2CCCCCCC2)cc1,-14.4%
5,Cc1ccc(S(=O)(=O)N(C)C[C@@H]2Oc3ccc(NC(=O)Cc4cn(C)c5ccccc45)cc3C(=O)N([C@@H](C)CO)C[C@@H]2C)cc1,-5.66%
6,CC1=C(C(=O)OC(C)C)C(c2cn(-c3ccccc3)nc2-c2ccc(OC(C)C)cc2)NC(=O)N1 (stereo unspecified),-3.28%
7,O=C(CSc1nc2c(sc3ccccc32)c(=O)n1Cc1ccccc1)NCCC1=CCCCC1,-2.88%
8,CCOC(=O)C1CCN(C(=O)CN2C(=O)c3ccccc3C2=O)CC1,-6.98%
9,COc1cccc(-c2cnc3c(c2)C(=O)N([C@H](C)CO)C[C@H](C)[C@H](CN(C)Cc2ccncc2)O3)c1,32.7%
10,O=C1c2ccccc2S(=O)c2ccccc2S(=O)(=O)N1Cc1ccccc1 (stereo unspecified),205% (active)
11,Cc1nc2ccccn2c1-c1ccnc(SCC(=O)c2ccc(Cl)cc2)n1,102% (active)
12,CC(C)(C)NC(=S)N1CCn2cccc2C1c1ccccc1F (stereo unspecified),2.09%
13,c1ccc(Cn2c3ccccc3c3nnc(SCc4ccc5nonc5c4)nc32)cc1,21.9%
14,O=C(Nc1ccccc1)Nc1ccccc1C(=O)N1CCOCC1,-0.785%
15,CC(C)OC(=O)C1=c2s/c(=C\c3cccnc3)c(=O)n2C(N)=C(C#N)C1c1cccnc1 (stereo unspecified),104% (active)
16,Cc1cccc(Cn2c(SCc3ccc(C(=O)N4CCCCC4)cc3)nc3ccncc32)c1,-1.54%
17,Cc1cccc(N2CCN(C(=O)CCn3c(=S)[nH]c4cc5c(cc4c3=O)OCO5)CC2)c1C,8.61%
18,COC(=O)c1ccc(NC(=S)N2CCOCC2)cc1,-2.33%
19,CN(C(=O)c1noc2c1CSc1ccccc1-2)c1cccc(C(F)(F)F)c1,-4.5%
20,CCOC(=O)/C(C#N)=c1/s/c(=C2/C=Cc3ccccc3N2CC)c(=O)n1CC,23.1%
21,COc1ccccc1N(CC(=O)Nc1ccc(C(F)(F)F)cc1)S(C)(=O)=O,4.82%
22,O=C(N1CCCc2ccccc21)N1c2ccccc2Sc2ccccc21,-12.4%

row,Structure (SMILES),ROS induction (% of piperlongumine)
1,CC(C)(C)C(=O)CSc1nc2ccccc2c(=O)n1CC1CC1,120% (active)
2,C[C@@H]1CN([C@@H](C)CO)C(=O)Cc2cc(NC(=O)Cc3ccccc3)ccc2O[C@@H]1CN(C)Cc1ccc(Oc2ccccc2)cc1,115% (active)
3,CNC(=O)NC(=O)CSc1ncnc2sc(-c3ccccc3)cc12,5.81%
4,C=CC[C@]1(C(=O)NCC(O)CO)N=C(c2ccc(OCCCO)cc2)O[C@H]1c1ccccc1 (stereo partly specified),30.5%
5,CC(=NCc1ccco1)C1=C(O)c2ccccc2C1=O,146% (active)
6,O=C(Nc1ccccc1Cl)c1ccccc1S(=O)(=O)c1ccccc1[N+](=O)[O-],134% (active)
7,Cc1ccc2c(Sc3ccc(Cl)cc3)c(C(=O)NC3CCCC3)[nH]c2c1,-12.5%
8,O=C(CSc1nc(-c2cccs2)cc(C(F)(F)F)n1)OCCCc1ccccc1,1.26%
9,O=C(O)c1ccc(S(=O)(=O)c2ccc(Cl)cc2)cc1,-2.87%
10,C=C1C(=O)O[C@@H]2[C@H]3C(CO)=CC(=O)C3=C(C)C[C@H](OC(=O)Cc3ccc(O)cc3)[C@@H]12,205% (active)
11,CC(=NCc1ccc2c(c1)OCO2)C1=C(O)c2ccccc2C1=O,3.64%
12,CCCNC(=O)Cn1c(=O)c2cccn2c2ccccc21,-9.02%
13,CCn1c(SCC(=O)c2ccc(OC)cc2)nnc1-c1ccccc1F,-17.9%
14,C[C@H](CO)N1C[C@H](C)[C@H](CN(C)C(=O)Nc2ccc(F)cc2)Oc2ncc(-c3cc4ccccc4o3)cc2C1=O,130% (active)
15,C[C@@H]1CCCCO[C@H](CN(C)Cc2ccncc2)[C@@H](C)CN([C@H](C)CO)C(=O)c2cc(NS(C)(=O)=O)ccc2O1,-7.81%
16,C[C@@H]1CN([C@@H](C)CO)C(=O)c2cc(NC(=O)Cc3ccccc3)ccc2O[C@H]1CN(C)Cc1ccc(Cl)c(Cl)c1,44.7%
17,COc1ccc(CNCC2(c3ccccc3)CCCC2)cc1,4.91%
18,Cc1noc(C)c1NC(=O)N(C)C[C@H]1Oc2ccc(NC(=O)Nc3ccc(C(F)(F)F)cc3)cc2CC(=O)N([C@@H](C)CO)C[C@@H]1C,87.8% (active)
19,CC(=O)Nc1ccc(NC(=O)COc2ccccc2C(=O)Nc2cccc(Cl)c2Cl)cc1,-10%
20,C[C@@H]1CN([C@H](C)CO)C(=O)Cc2cc(NC(=O)Cc3cn(C)c4ccccc34)ccc2O[C@@H]1CN(C)S(=O)(=O)c1ccccc1,18.9%
21,O=C(NCc1cccnc1)c1cnn2c(C(F)F)cc(-c3ccccc3)nc12,170% (active)
22,c1ccc(Cc2nc3c4c5c(sc4ncn3n2)CCCC5)cc1,20.6%

row,Structure (SMILES),ROS induction (% of piperlongumine)
1,Cc1cccc(N2CCN(C(=O)CC3(CC4=NS(=O)(=O)c5ccccc5N4)CCCC3)CC2)c1C,172% (active)
2,COC(=O)[C@@]1(CCS(=O)(=O)c2ccccc2)N=C(c2ccc(OCCCO)cc2)O[C@H]1c1ccccc1N=[N+]=[N-],33.1%
3,CCn1c2ccccc2c2nnc(SCC(=O)O)nc21,-16.9%
4,C=CCNC(=O)[C@H]1[C@@H]2C(=O)O[C@@H](c3ccccc3)[C@@H](c3ccccc3)N2[C@@H](c2ccccc2OCCO)[C@]12C(=O)N(C(=O)OCCOC)c1ccc(C#Cc3ccc(OC)cc3)cc12,15.7%
5,Cn1nnc(NC(=O)COc2ccc(Cl)cc2Cl)n1,-1.96%
6,Cc1ccc(C(=O)N/C(=C\c2ccccc2)C(=O)Nc2c(C)n(C)n(-c3ccccc3)c2=O)cc1,0.477%
7,C=C1C(=O)O[C@H]2C3=C(C)C[C@H](OC(C)=O)C[C@]3(C)CC[C@@H]12,210% (active)
8,C[C@H](CO)N1C[C@H](C)[C@H](CN(C)Cc2ccccc2)Oc2ncc(-c3ccccc3)cc2C1=O,3.81%
9,O=C1O[C@@H](c2ccccc2)[C@@H](c2ccccc2)N2[C@@H](c3ccccc3OCCO)[C@]3(C(=O)Nc4ccccc43)[C@@H](C(=O)N3CCCCCCC3)[C@H]12,108% (active)
10,O=C(CSc1nnc(-c2ccccc2)c(-c2ccccc2)n1)Nc1ccccc1,-5.87%
11,C[C@H]1CN([C@@H](C)CO)C(=O)Cc2cc(NC(=O)Nc3ccc4c(c3)OCO4)ccc2O[C@H]1CN(C)Cc1ccc(C(=O)Nc2ccccc2N)cc1,29.3%
12,O=C(Oc1c(Br)cc(Br)c2cccnc12)N1CCOCC1,3.35%
13,N#CC(C(=O)Nc1cccc(C(F)(F)F)c1)=C1CCCCCC1,14.7%
14,COc1ccc(C2NNC(=S)S2)cc1 (stereo unspecified),-8.92%
15,Cc1ccc(S(=O)(=O)N(CC(=O)Nc2ccc3c(c2)OCCO3)C2CCCCC2)cc1,7.86%
16,CCc1cccc(O[C@@H]2O[C@@H]3COC(c4ccccc4)O[C@H]3[C@H](O)[C@H]2NC(C)=O)c1 (stereo partly specified),-15.2%
17,C[C@@H]1CN([C@@H](C)CO)C(=O)c2cccc(NC(=O)C3CC3)c2O[C@@H]1CN(C)Cc1ccccc1,-2.71%
18,O=C(CCCCCCC(=O)Nc1ccccc1O)N/N=C/c1ccc(C(F)(F)F)cc1,7.34%
19,COC(=O)c1ccccc1NC(=O)CSc1n[nH]c(-c2ccncc2)n1,-0.326%
20,O=S(=O)(NCc1csc(-c2cccnc2)n1)c1ccc2c(c1)CCCC2,5.59%
